Paper PMC5700166

What was measured:
Experiment in all cases: protein-binding microarray (PBM); PBM: ~300 nM protein, 6 mM HEPES pH 7.8, 80 mM KCl, 0.5 mM EDTA, 0.5 mM EGTA, 6% glycerol, 35 ng/ul poly-dIdC, 1% milk, 1 h, room temperature; Ap Aiptasia and Nv Nematostella (sea anemones) / Co Capsaspora / Aq Amphimedon (sponge) / Dm Drosophila / Hu human; RHD is the Rel homology domain; high values mean tight binding
Details in all cases: dsDNA, one strand shown
[1] = molecular target: T1, GST-Ap-NF-kB RHD (Exaiptasia pallida (Aiptasia), UniProt A0A913YAJ5 2-422)
T1 sequence: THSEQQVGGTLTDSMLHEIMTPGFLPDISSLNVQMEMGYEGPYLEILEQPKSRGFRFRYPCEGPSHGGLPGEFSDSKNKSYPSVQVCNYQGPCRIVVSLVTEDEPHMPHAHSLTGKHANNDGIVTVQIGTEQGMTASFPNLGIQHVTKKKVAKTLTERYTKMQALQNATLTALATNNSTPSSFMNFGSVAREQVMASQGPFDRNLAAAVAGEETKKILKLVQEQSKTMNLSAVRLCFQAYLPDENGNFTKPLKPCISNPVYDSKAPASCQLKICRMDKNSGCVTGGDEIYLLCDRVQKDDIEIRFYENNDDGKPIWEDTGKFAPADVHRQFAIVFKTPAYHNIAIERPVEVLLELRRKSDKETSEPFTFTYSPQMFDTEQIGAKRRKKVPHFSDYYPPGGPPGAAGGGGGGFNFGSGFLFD

[2] = molecular target: T2, GST-Nv-NF-kB (Cys allele) (Nematostella vectensis, UniProt E5G601 2-411)
T2 sequence: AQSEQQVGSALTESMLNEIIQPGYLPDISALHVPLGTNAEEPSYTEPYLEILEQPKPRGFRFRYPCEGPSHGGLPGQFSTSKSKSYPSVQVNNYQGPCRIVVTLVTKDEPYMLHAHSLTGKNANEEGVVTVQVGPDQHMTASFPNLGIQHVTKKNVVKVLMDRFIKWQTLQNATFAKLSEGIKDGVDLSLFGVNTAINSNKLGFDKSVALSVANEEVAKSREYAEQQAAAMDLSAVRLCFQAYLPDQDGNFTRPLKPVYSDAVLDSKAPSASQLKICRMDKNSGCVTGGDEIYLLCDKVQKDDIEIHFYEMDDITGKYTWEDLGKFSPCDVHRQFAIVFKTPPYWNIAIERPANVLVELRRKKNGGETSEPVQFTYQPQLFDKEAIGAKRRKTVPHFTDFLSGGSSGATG

[3] = molecular target: T3, GST-Co-NF-kB (Capsaspora owczarzaki, UniProt F1ARL5 200-546)
T3 sequence: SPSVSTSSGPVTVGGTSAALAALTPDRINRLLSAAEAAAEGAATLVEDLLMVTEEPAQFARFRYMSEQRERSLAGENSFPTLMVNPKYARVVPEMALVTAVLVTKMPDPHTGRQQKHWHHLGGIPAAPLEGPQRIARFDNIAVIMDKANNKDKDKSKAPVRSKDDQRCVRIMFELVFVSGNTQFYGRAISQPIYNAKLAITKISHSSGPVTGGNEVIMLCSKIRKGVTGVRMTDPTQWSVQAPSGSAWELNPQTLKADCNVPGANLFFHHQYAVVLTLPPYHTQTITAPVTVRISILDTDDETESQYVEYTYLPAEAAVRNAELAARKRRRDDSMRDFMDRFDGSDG

[4] = molecular target: T4, GST-Dm-Relish (Drosophila melanogaster, UniProt Q94527 99-473)
T4 sequence: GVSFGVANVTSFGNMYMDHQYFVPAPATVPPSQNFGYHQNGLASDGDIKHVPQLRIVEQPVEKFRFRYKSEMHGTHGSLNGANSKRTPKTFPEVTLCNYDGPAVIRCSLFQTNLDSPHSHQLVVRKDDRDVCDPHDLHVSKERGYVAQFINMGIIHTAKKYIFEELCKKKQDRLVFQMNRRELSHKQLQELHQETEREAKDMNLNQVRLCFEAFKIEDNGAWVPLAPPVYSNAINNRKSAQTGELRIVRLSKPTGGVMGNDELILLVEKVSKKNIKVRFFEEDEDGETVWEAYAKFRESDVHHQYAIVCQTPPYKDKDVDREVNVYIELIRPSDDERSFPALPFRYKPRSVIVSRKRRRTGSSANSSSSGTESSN

[5] = molecular target: T5, GST-Aq-NF-kB (Amphimedon queenslandica, UniProt A9Y5G7 2-389)
T5 sequence: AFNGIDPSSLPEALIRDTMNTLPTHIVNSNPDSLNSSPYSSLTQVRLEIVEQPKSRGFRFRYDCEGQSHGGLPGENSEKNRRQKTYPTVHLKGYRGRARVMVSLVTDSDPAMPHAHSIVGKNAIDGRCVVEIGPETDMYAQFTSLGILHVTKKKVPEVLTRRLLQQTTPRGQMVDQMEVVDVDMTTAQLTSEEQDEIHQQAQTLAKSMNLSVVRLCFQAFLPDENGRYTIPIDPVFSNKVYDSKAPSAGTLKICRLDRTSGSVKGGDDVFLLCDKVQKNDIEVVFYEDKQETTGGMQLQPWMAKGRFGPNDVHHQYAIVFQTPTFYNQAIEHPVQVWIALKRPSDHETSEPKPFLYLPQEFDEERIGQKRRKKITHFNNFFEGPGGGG

“CCGATTAACATCAGGGGACACCCTGATGTTAATCGGGTCTTGATTCGCTTGACGCTGCTG” gave a binding signal [1] of 5.89 z-score, a binding signal [2] of 4.47 z-score and a binding signal [3] of 3.91 z-score. For the same sequence, the binding signal [4] was 7.15 z-score and the binding signal [5] was 6.52 z-score.
For “CCGATTAACATCACGGAATACCCTGATGTTAATCGGGTCTTGATTCGCTTGACGCTGCTG”, the binding signal [1] was 3.79 z-score, the binding signal [2] was 4.14 z-score and the binding signal [3] was 1.67 z-score. For the same sequence, the binding signal [4] was 4.64 z-score and the binding signal [5] was 4.52 z-score.
“CCGATTAACATCAAGTCCCCCAATGATGTTAATCGGGTCTTGATTCGCTTGACGCTGCTG” showed a binding signal [1] of 4.26 z-score, a binding signal [2] of 3.66 z-score and a binding signal [3] of 3.84 z-score. It also gave a binding signal [4] of 2.8 z-score and a binding signal [5] of 3.76 z-score.
“CCGATTAACATCAGGAGTTTCCCTGATGTTAATCGGGTCTTGATTCGCTTGACGCTGCTG” showed a binding signal [1] of 4.6 z-score, a binding signal [2] of 6.51 z-score and a binding signal [3] of 3.2 z-score. For the same sequence, the binding signal [4] was 4.94 z-score and the binding signal [5] was 8.06 z-score.
With “CCGATTAACATCAGGGAAATATATGATGTTAATCGGGTCTTGATTCGCTTGACGCTGCTG” the binding signal [1] was 3.7 z-score, the binding signal [2] was 5.66 z-score and the binding signal [3] was 5.34 z-score. It also gave a binding signal [4] of 1.94 z-score and a binding signal [5] of 6.09 z-score.
With “CCGATTAACATCAGGGGCGCCCCTGATGTTAATCGGGTCTTGATTCGCTTGACGCTGCTG” the binding signal [1] was 7.03 z-score, the binding signal [2] was 5.37 z-score and the binding signal [3] was 3 z-score. It also gave a binding signal [4] of 6.07 z-score and a binding signal [5] of 8.59 z-score.
In the case of “CCGATTAACATCAGGGAGGGTAATGATGTTAATCGGGTCTTGATTCGCTTGACGCTGCTG”, the binding signal [1] is reported as 2.31 z-score, the binding signal [2] is reported as 2.15 z-score and the binding signal [3] is reported as 1.71 z-score. It also gave a binding signal [4] of 1.12 z-score and a binding signal [5] of 2.39 z-score.
“CCGATTAACATCAGGGGGGGCACTGATGTTAATCGGGTCTTGATTCGCTTGACGCTGCTG” gave a binding signal [1] of 4.77 z-score, a binding signal [2] of 3.1 z-score and a binding signal [3] of 4.2 z-score. The binding signal [4] was 4.97 z-score and the binding signal [5] was 4.76 z-score.
In the case of “CCGATTAACATCACTTTTTCCCATGATGTTAATCGGGTCTTGATTCGCTTGACGCTGCTG”, the binding signal [1] is reported as 2.03 z-score, the binding signal [2] is reported as 3.6 z-score and the binding signal [3] is reported as 4.08 z-score. For the same sequence, the binding signal [4] was 1.51 z-score and the binding signal [5] was 1.99 z-score.
Sequence “CCGATTAACATCAGGGAATTACATGATGTTAATCGGGTCTTGATTCGCTTGACGCTGCTG” has a binding signal [1] of 4.01 z-score, a binding signal [2] of 5.15 z-score and a binding signal [3] of 4.3 z-score. The binding signal [4] was 8.99 z-score and the binding signal [5] was 4.92 z-score.
“CCGATTAACATCAGGCCCCCCCCTGATGTTAATCGGGTCTTGATTCGCTTGACGCTGCTG” gave a binding signal [1] of 5.7 z-score, a binding signal [2] of 4.06 z-score and a binding signal [3] of 3.96 z-score. It also gave a binding signal [4] of 6.13 z-score and a binding signal [5] of 5.74 z-score.
Sequence “CCGATTAACATCACAGCCCCCCCTGATGTTAATCGGGTCTTGATTCGCTTGACGCTGCTG” has a binding signal [1] of 4.64 z-score, a binding signal [2] of 3.58 z-score and a binding signal [3] of 3.34 z-score. For the same sequence, the binding signal [4] was 4.81 z-score and the binding signal [5] was 3.82 z-score.
With “CCGATTAACATCACGTAAATCCCTGATGTTAATCGGGTCTTGATTCGCTTGACGCTGCTG” the binding signal [1] was 2.65 z-score, the binding signal [2] was 2.8 z-score and the binding signal [3] was 1.01 z-score. It also gave a binding signal [4] of 7.13 z-score and a binding signal [5] of 3.3 z-score.
“CCGATTAACATCAGACTTCCCCATGATGTTAATCGGGTCTTGATTCGCTTGACGCTGCTG” showed a binding signal [1] of 4.7 z-score, a binding signal [2] of 5.64 z-score and a binding signal [3] of 4.24 z-score. The binding signal [4] was 4.24 z-score and the binding signal [5] was 4.9 z-score.
For “CCGATTAACATCAGGGAATCCTATGATGTTAATCGGGTCTTGATTCGCTTGACGCTGCTG”, the binding signal [1] was 3.36 z-score, the binding signal [2] was 4.16 z-score and the binding signal [3] was 2.52 z-score. The binding signal [4] was 7.42 z-score and the binding signal [5] was 4.15 z-score.
With “CCGATTAACATCAAGGGGGTGACTGATGTTAATCGGGTCTTGATTCGCTTGACGCTGCTG” the binding signal [1] was 4.68 z-score, the binding signal [2] was 3.59 z-score and the binding signal [3] was 3.04 z-score. For the same sequence, the binding signal [4] was 2.43 z-score and the binding signal [5] was 4.26 z-score.
“CCGATTAACATCAGGGAAAGTAATGATGTTAATCGGGTCTTGATTCGCTTGACGCTGCTG” was tested, and the binding signal [1] was 3.01 z-score, the binding signal [2] was 4.93 z-score and the binding signal [3] was 3.38 z-score. For the same sequence, the binding signal [4] was 2.08 z-score and the binding signal [5] was 4.25 z-score.
In the case of “CCGATTAACATCAGCCCCCCCCATGATGTTAATCGGGTCTTGATTCGCTTGACGCTGCTG”, the binding signal [1] is reported as 4.34 z-score, the binding signal [2] is reported as 2.9 z-score and the binding signal [3] is reported as 5.27 z-score. The binding signal [4] was 4.42 z-score and the binding signal [5] was 4.51 z-score.
“CCGATTAACATCAGGGAATTCACTGATGTTAATCGGGTCTTGATTCGCTTGACGCTGCTG” showed a binding signal [1] of 4.74 z-score, a binding signal [2] of 5.33 z-score and a binding signal [3] of 3.01 z-score. The binding signal [4] was 8.25 z-score and the binding signal [5] was 6.46 z-score.
“CCGATTAACATCAGGGATTTCCATGATGTTAATCGGGTCTTGATTCGCTTGACGCTGCTG” gave a binding signal [1] of 4.13 z-score, a binding signal [2] of 3.8 z-score and a binding signal [3] of 1.29 z-score. It also gave a binding signal [4] of 7.94 z-score and a binding signal [5] of 5.39 z-score.
“CCGATTAACATCAAATATACCCATGATGTTAATCGGGTCTTGATTCGCTTGACGCTGCTG” gave a binding signal [1] of 2.13 z-score, a binding signal [2] of 2.41 z-score and a binding signal [3] of 1.8 z-score. It also gave a binding signal [4] of 2.31 z-score and a binding signal [5] of 2.52 z-score.
“CCGATTAACATCAGGGGGTACACTGATGTTAATCGGGTCTTGATTCGCTTGACGCTGCTG” showed a binding signal [1] of 4.19 z-score, a binding signal [2] of 2.66 z-score and a binding signal [3] of 4.33 z-score. For the same sequence, the binding signal [4] was 3.21 z-score and the binding signal [5] was 3.31 z-score.
For “CCGATTAACATCAAATTCCCGTATGATGTTAATCGGGTCTTGATTCGCTTGACGCTGCTG”, the binding signal [1] was 2.44 z-score, the binding signal [2] was 4.38 z-score and the binding signal [3] was 2.65 z-score. It also gave a binding signal [4] of 3.19 z-score and a binding signal [5] of 3.72 z-score.
“CCGATTAACATCAAATAAATCCCTGATGTTAATCGGGTCTTGATTCGCTTGACGCTGCTG” showed a binding signal [1] of 3.07 z-score, a binding signal [2] of 4.02 z-score and a binding signal [3] of 1.92 z-score. For the same sequence, the binding signal [4] was 5.66 z-score and the binding signal [5] was 5.06 z-score.
In the case of “CCGATTAACATCAATTTTCCCAATGATGTTAATCGGGTCTTGATTCGCTTGACGCTGCTG”, the binding signal [1] is reported as 1.98 z-score, the binding signal [2] is reported as 3.86 z-score and the binding signal [3] is reported as 3.99 z-score. The binding signal [4] was 1.29 z-score and the binding signal [5] was 2.61 z-score.
With “CCGATTAACATCAAGGATTTCCCTGATGTTAATCGGGTCTTGATTCGCTTGACGCTGCTG” the binding signal [1] was 4.49 z-score, the binding signal [2] was 6.09 z-score and the binding signal [3] was 3.24 z-score. For the same sequence, the binding signal [4] was 6.12 z-score and the binding signal [5] was 6.2 z-score.
In the case of “CCGATTAACATCACGCAACCCCCTGATGTTAATCGGGTCTTGATTCGCTTGACGCTGCTG”, the binding signal [1] is reported as 5.37 z-score, the binding signal [2] is reported as 3.7 z-score and the binding signal [3] is reported as 2 z-score. The binding signal [4] was 5.08 z-score and the binding signal [5] was 3.89 z-score.
